Calls of active or inactive are those of the source.
Legend:
[1] = small molecules captured by biotinylated probe aFSTL3 – biochemical, small-molecule microarray, fluorescence 635/667, stem cell growth factor project, primary screen (AID 1064); details: higher = more signal;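 further: measures binding of the biotinylated anti-FSTL3 antibody to printed compounds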
[2] = binders from COS7 lysate, DM2A8 probe, primary screen, torsin A project, cell lysate, small-molecule microarray, fluorescence 635/667 (AID 1065); details: higher = more signal, COS7 lysate expressing mutant human TOR1A
[3] = small molecules captured by biotinylated probe aFGF2 – biochemical, small-molecule microarray, fluorescence 635/667, stem cell growth factor project, primary screen (AID 1067); details: higher = more signal;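 further: measures binding of biotinylated aFGF2 protein to printed compounds on slides; z-score merges feature fluorescence and signal-to-noise across triplicate slides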
[4] = small molecules captured by biotinylated probe aFGF10 – biochemical, small-molecule microarray, fluorescence 635/667, stem cell growth factor project, primary screen (AID 1071); details: higher = more signal;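 further: score merges 667 nm spot intensity and signal to noise from triplicate slides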
[5] = target: Neurogenic locus notch homolog protein 2 (Homo sapiens) (UniProt Q04721); experiment: small molecules binding Notch2 protein – biochemical, small-molecule microarray, 635 nm fluorescence, stem cell growth factors, primary screen (AID 1073); details: higher = more signal
Neurogenic locus notch homolog protein 2 (Homo sapiens), sequence (Q04721 whole entry, looked up, canonical isoform): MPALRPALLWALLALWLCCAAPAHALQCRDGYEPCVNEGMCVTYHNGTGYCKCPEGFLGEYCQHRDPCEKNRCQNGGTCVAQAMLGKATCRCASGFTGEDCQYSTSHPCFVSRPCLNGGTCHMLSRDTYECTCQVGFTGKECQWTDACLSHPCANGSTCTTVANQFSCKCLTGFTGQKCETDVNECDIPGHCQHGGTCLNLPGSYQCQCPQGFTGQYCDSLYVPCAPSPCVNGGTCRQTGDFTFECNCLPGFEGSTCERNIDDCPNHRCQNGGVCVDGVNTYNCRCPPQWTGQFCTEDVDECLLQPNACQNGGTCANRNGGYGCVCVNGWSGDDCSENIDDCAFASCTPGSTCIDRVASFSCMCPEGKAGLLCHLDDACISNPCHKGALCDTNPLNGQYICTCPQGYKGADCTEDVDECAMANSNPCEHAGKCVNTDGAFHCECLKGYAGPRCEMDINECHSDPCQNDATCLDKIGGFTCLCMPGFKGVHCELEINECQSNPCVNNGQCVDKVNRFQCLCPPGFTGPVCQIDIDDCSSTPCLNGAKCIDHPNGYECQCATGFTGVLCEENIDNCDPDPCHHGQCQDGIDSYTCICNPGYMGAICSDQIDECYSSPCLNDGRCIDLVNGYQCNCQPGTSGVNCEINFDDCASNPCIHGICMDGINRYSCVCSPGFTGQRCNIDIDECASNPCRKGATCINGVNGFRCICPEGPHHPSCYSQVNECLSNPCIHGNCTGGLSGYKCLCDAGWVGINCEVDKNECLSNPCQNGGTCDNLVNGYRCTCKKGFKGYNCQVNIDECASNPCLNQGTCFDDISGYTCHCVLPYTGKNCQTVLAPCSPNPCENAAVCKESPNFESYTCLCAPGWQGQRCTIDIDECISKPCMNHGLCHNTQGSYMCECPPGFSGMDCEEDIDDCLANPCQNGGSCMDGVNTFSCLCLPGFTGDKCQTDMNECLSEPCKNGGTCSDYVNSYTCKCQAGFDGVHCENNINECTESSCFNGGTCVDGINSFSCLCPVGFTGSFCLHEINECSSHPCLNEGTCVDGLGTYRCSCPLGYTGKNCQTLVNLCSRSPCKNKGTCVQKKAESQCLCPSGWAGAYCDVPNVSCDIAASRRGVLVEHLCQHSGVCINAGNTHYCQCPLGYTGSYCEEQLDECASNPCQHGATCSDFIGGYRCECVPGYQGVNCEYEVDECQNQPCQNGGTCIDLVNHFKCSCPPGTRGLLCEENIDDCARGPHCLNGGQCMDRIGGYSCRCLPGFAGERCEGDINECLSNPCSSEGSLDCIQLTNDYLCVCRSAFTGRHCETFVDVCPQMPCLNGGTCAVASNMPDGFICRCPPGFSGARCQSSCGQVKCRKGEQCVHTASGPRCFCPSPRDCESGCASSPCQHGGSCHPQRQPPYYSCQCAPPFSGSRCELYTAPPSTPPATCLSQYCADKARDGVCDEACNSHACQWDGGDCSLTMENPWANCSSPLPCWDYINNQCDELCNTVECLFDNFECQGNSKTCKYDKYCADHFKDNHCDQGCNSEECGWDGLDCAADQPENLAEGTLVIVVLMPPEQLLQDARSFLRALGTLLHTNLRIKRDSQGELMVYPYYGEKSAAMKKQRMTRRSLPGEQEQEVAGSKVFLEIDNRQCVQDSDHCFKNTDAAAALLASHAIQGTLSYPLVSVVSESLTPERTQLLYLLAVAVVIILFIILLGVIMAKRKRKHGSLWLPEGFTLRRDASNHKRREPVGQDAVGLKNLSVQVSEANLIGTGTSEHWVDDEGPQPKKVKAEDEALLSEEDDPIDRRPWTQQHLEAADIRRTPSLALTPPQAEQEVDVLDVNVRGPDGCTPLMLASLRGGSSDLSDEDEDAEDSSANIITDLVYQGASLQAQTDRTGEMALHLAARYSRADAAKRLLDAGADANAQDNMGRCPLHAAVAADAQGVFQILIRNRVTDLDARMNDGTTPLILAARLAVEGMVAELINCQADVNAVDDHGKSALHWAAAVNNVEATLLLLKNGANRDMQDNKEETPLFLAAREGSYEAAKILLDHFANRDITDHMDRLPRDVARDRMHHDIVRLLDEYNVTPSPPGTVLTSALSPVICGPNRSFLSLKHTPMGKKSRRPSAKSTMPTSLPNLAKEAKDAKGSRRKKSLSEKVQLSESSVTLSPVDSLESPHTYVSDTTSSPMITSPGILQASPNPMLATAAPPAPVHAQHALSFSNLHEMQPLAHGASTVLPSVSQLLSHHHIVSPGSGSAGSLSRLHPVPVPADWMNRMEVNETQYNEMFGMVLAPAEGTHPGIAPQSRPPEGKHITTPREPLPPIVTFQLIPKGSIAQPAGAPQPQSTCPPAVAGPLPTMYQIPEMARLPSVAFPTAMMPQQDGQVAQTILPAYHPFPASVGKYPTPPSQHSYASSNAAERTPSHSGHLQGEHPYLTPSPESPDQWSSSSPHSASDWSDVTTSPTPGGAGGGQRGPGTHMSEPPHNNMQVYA

[6] = target: Pro-neuregulin-1, membrane-bound isoform (Homo sapiens) (UniProt Q02297); experiment: small molecules binding neuregulin-1 protein – biochemical, small-molecule microarray, fluorescence 635/667, psychiatric disease protein project, primary screen (AID 1075); details: NRG1 binding, 635 nm fluorescence, higher = more signal;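 further: score combines 667 nm spot fluorescence with signal to noise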
Pro-neuregulin-1, membrane-bound isoform (Homo sapiens), sequence (Q02297 whole entry, looked up, the tested form may be a part, canonical isoform): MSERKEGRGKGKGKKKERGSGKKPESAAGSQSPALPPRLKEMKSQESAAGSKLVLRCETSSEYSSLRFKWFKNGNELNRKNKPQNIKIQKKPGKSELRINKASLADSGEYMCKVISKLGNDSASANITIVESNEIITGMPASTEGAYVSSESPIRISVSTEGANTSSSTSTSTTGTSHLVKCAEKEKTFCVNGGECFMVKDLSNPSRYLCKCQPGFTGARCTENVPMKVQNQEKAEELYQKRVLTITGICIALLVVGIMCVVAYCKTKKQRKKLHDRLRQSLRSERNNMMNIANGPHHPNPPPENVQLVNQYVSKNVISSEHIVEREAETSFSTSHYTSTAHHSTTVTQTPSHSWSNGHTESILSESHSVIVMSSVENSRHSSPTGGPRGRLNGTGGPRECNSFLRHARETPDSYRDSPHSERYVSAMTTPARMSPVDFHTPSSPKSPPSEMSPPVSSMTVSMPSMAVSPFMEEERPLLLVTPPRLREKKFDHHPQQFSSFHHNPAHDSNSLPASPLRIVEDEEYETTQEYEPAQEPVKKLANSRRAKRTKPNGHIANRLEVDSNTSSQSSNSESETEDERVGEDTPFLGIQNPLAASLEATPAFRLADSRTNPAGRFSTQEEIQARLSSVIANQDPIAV

[7] = system: Neuregulin-1 EGF-like domain; experiment: small molecules binding NRG1 EGF domain – biochemical, small-molecule microarray, 635 nm fluorescence, primary screen (AID 1081); details: higher = more signal;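 further: binding of the protein to compounds printed on small-molecule microarray slides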
[8] = FRG1 expression reporter modulators in myotubes – cell-based, C2C12 myotubes, firefly/Renilla luciferase, luminescence, FRG1 inhibition for FSHD, primary screen (AID 1084); details: FRG1 promoter luciferase, higher = more signal, called active from +8 up or from −8 down
[9] = small molecules captured by biotinylated probe aFST – biochemical, small-molecule microarray, fluorescence 635/667, stem cell growth factor project, primary screen (AID 1086); details: higher = more signal;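 further: score merges 667 nm fluorescence with signal-to-noise of each printed compound spot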
[10] = binders of probe aHhip on microarray, primary screen, stem cell growth factor project, biochemical, small-molecule microarray, fluorescence 635/667 (AID 1087); details: higher = more signal;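 further: score merges spot fluorescence at 667nm with spot signal to noise ratio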
[11] = system: PRMT1 (protein arginine N-methyltransferase 1); experiment: small molecules binding arginine methyltransferase PRMT1 – biochemical, small-molecule microarray, 635 nm fluorescence, primary screen (AID 1088); details: higher = more signal;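 further: binding of Prmt1 protein to compounds spotted on small-molecule microarray slides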
[12] = growth effects on S. cerevisiae YJM789 – YJM789 clinical isolate, OD600, 24 h, basal, primary screen (AID 1089); details: higher = more signal, called active from +8 up or from −8 down;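 further: growth of clinical yeast isolate S. cerevisiae YJM 789 seeded 1000 cells per well; test concentration not given here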
[13] = S. pombe growth modifiers, basal conditions – strain 972, OD600, 24 h, no modulator, primary screen (AID 1090);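 further: basal condition with compound alone and no growth modifier present; test concentration not given here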; details: S. pombe 972 growth, higher = more signal, called active from +8 up or from −8 down
[14] = budding yeast growth modifiers under rapamycin – strain BY4716, OD600, 96 h, primary screen (AID 1091); further: test concentration not given here; details: S. cerevisiae BY4716 + rapamycin, higher = more signal, called active from +8 up or from −8 down
[15] = target: Torsin-1A-interacting protein 2 (Homo sapiens) (UniProt Q8NFQ8); experiment: small molecules binding lysate-expressed LULL1 – cell lysate, human LULL1 lysate, 635/667 nm fluorescence, primary screen (AID 1092); details: small-molecule microarray, hLULL1 lysate binding, 635 nm fluorescence; higher = more signal;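 further: probe is lysate of COS7 cells overexpressing human LULL1; score merges per-feature 667 nm fluorescence with signal-to-noise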
Torsin-1A-interacting protein 2 (Homo sapiens), sequence (Q8NFQ8 whole entry, looked up): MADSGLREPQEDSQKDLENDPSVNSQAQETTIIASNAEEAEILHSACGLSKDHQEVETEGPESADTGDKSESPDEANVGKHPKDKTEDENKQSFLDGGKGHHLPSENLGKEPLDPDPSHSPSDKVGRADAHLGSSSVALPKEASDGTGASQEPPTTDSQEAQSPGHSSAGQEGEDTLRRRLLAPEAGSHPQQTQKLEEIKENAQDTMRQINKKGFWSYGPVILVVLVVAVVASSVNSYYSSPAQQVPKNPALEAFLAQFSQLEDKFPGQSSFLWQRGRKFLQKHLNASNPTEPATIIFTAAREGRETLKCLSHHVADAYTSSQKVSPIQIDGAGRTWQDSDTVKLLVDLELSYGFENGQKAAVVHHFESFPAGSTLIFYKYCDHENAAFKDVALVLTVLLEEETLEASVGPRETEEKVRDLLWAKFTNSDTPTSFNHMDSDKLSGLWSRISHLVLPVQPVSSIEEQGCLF

[16] = optical density change of DRC41 E. coli – strain DRC41, OD650, 24 h, E. coli filamentation project, primary screen (AID 1093);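 further: MC1000 strain lacking acrAB efflux and sulA so SOS filamentation is blocked; test concentration not given here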; details: E. coli DRC41 growth, higher = more signal, called active from +8 up or from −8 down
[17] = probe aLefty2 binding to arrayed compounds – biochemical, biotinylated probe, 635/667 nm fluorescence, primary screen (AID 1094); details: small-molecule microarray, higher = more signal;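 further: score merges spot fluorescence near 667 nm with spot signal-to-noise ratio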
[18] = system: Noggin (protein binding on small-molecule microarray); experiment: small molecules binding Noggin protein – biochemical, 635/667 nm fluorescence, primary screen (AID 1095); details: 635 nm fluorescence, higher = more signal;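 further: score merges 667 nm feature fluorescence with signal to noise over triplicate slides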
[19] = target: Neurogenic locus notch homolog protein 3 (Homo sapiens) (UniProt Q9UM47); experiment: small molecules binding NOTCH3 protein – biochemical, 635/667 nm fluorescence, primary screen (AID 1096); details: small-molecule microarray, 635 nm fluorescence, higher = more signal
[20] = probe aEGFR binding to arrayed compounds – biochemical, biotinylated probe, 635/667 nm fluorescence, primary screen (AID 1097); details: small-molecule microarray, higher = more signal;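 further: probe is a biotinylated anti-EGFR antibody binding compounds printed on slides; score combines fluorescence near 667 nm and signal to noise of each spot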

Structure (SMILES) | composite z-score [1] | composite z-score [2] | composite z-score [3] | composite z-score [4] | composite z-score [5] | composite z-score [6] | composite z-score [7] | z-score [8] | composite z-score [9] | composite z-score [10] | composite z-score [11] | z-score [12] | z-score [13] | z-score [14] | composite z-score [15] | z-score [16] | composite z-score [17] | composite z-score [18] | composite z-score [19] | composite z-score [20]
COCCOC(=O)N1C(=O)[C@@]2(c3cc(C#Cc4ccc(OC)cc4)ccc31)[C@H](c1ccc(O)cc1)N1[C@H](c3ccccc3)[C@H](c3ccccc3)OC(=O)[C@H]1[C@@H]2C(=O)N1CCN(c2ncccn2)CC1 | -0.867 | 0.47 | -0.0225 | 0.381 | 0.846 | 0.467 | 1.13 | -0.431 (inactive) | 0.619 | -0.132 | 1.52 | 1.56 (inactive) | 1.16 (inactive) | 2.83 (inactive) | 2.44 | 1.15 (inactive) | 0.047 | 0.52 | 0.258 | 0.0746
COc1ccc([Si](C)(C)[C@H]2[C@H](CCO)O[C@@]3(C(=O)N(Cc4ccccc4)c4ccc(N5C(=O)COc6ccccc65)cc43)[C@@H]2C)cc1 | 0.253 | -0.113 | -0.0692 | 0.264 | 0.167 | 1.06 | 0.487 | -1.69 (inactive) | 0.0228 | 0.357 | -0.171 | 0.773 (inactive) | -0.494 (inactive) | 5.54 (inactive) | 1.14 | 1.45 (inactive) | 0.0365 | 0.177 | 0.246 | -0.126
Cc1ccc(N2C(=O)c3ccccc3[C@@H](C(=O)NCC(C)C)[C@@H]2c2ccc(CO)cc2)nc1 | 0.341 | -0.751 | -0.161 | -0.494 | -1.07 | -0.265 | 0.346 | -0.788 (inactive) | -0.473 | -0.0645 | 0.137 | 0.229 (inactive) | 0.0994 (inactive) | -0.456 (inactive) | 2.32 | 0.409 (inactive) | -0.186 | -0.479 | -1.03 | -0.298
COCCOC(=O)N1C(=O)[C@@]2(c3cc(C#CC4=CCCCC4)ccc31)[C@H](c1ccc(OCCO)cc1)N1[C@H](c3ccccc3)[C@H](c3ccccc3)OC(=O)[C@H]1[C@@H]2C(=O)Nc1nc2ccccc2s1 | -0.368 | 0.115 | -0.104 | 0.854 | 1.4 | 0.93 | 1.12 | 1.89 (inactive) | 0.241 | 0.0722 | 1.55 | 1.09 (inactive) | 1.04 (inactive) | 3.21 (inactive) | 3.06 | 1.9 (inactive) | -0.0242 | 0.772 | 1.08 | -0.0164
CN1C(=O)C2C=CC(C(O)C=Cc3ccc([N+](=O)[O-])cc3)N(N3CCCCC3)C2C1=O (stereo not given) | 1.79 | 1.62 | 0.556 | 1.11 | 1.69 | 1.69 | 0.932 | 4.21 (inactive) | 2.23 | 0.217 | 1.09 | -0.704 (inactive) | -7.07 (inactive) | -0.476 (inactive) | 2.79 | -1.33 (inactive) | 0.859 | 0.38 | 1.06 | 0.789
CN(C)CCCC[C@@H]1NC(=O)[C@H]2C[C@@H](C(=O)NCCCCCNC(=O)CS)[C@@H](c3ccc(O)cc3)N2C1=O | 0.594 | -0.149 | -0.203 | -0.122 | -1.21 | 0.356 | -0.458 | 0.348 (inactive) | -0.576 | -0.134 | -0.97 | 0.428 (inactive) | -0.578 (inactive) | -0.52 (inactive) | 0.134 | 0.702 (inactive) | 0.0601 | -0.673 | -0.0464 | -0.167
C=C(/C(=C/C[C@@H](OC(C)=O)c1ccc(CO)o1)c1cnc2ccccc2c1)C(C)C | -0.524 | 1.53 | -0.0766 | 1.13 | 1.53 | 0.766 | 1.32 | 0.439 (inactive) | 0.284 | -0.0618 | 1.55 | 1.2 (inactive) | -0.767 (inactive) | 0.375 (inactive) | 1.86 | 1.27 (inactive) | -0.11 | 1.08 | 1.07 | 0.0367
O=C1O[C@@H](c2ccccc2)[C@@H](c2ccccc2)N2[C@@H](c3ccc(O)cc3)[C@]3(C(=O)Nc4ccc(C#CCCO)cc43)[C@@H](C(=O)O)[C@H]12 | 3.16 | 0.489 | 0.548 | 0.306 | 0.725 | 1.91 | 1.07 | -0.55 (inactive) | 2.44 | 1.69 | 1.57 | 0.414 (inactive) | -0.571 (inactive) | -0.265 (inactive) | 2.79 | 0.7 (inactive) | 1.55 | -0.222 | 0.314 | 1.07
CCCC[C@@H]1C[C@H]1[C@@H](NC(=O)c1ccccc1)c1ccccc1 | 0.343 | -0.0895 | 0.15 | 0.14 | 0.18 | -0.392 | -0.303 | -0.0327 (inactive) | 1.14 | 2.02 | -0.352 | 0.588 (inactive) | 1.02 (inactive) | 1.54 (inactive) | 0.981 | -0.404 (inactive) | 0.302 | 0.226 | 0.571 | 0.104
C=CCOC(=O)[C@@H]1[C@H]2C(=O)O[C@H](c3ccccc3)[C@H](c3ccccc3)N2[C@H](c2ccc(OCCOC(=O)[C@H]3C[C@H]4C(=O)N[C@@H](CCCC[N+](C)(C)C)C(=O)N4[C@H]3c3cccc(OCCO)c3)cc2)[C@@]12C(=O)Nc1ccc(I)cc12 | -0.542 | 0.391 | -0.0824 | 0.651 | 0.827 | -0.306 | 1.17 | 0.179 (inactive) | 0.166 | 0.154 | 1.59 | 0.904 (inactive) | 1.04 (inactive) | 4.48 (inactive) | 2.34 | 0.254 (inactive) | 0.0631 | 1.45 | 1.13 | 0.0527
COC(=O)[C@@]1(Cc2ccc(F)cc2)[C@H]2c3cc(C(=O)N(C)C)n(CCc4c[nH]c5ccc(OC)cc45)c3C[C@H]2CN1C(=O)c1ccccc1 | 1.1 | 1.29 | 0.181 | 0.175 | 1.37 | 0.88 | 1.36 | 1.59 (inactive) | 1.34 | 0.836 | 0.84 | 0.12 (inactive) | -0.331 (inactive) | 0.342 (inactive) | 3.17 | -1.47 (inactive) | 0.809 | -0.682 | 0.0599 | 0.341
COC(=O)[C@@]1(Cc2ccccc2)[C@H]2c3cc(C(=O)N(C)C)n(Cc4cc(F)c(F)c(F)c4)c3C[C@H]2CN1C(=O)c1ccccc1 | 0.683 | -0.166 | 0.117 | 1.23 | 1.68 | 2.02 | 1.16 | 1.47 (inactive) | 0.437 | 0.776 | 0.664 | 0.103 (inactive) | 1.52 (inactive) | 0.405 (inactive) | 3.22 | -0.832 (inactive) | 0.461 | 0.137 | 1.04 | 0.218
CCCNC(=O)[C@@]1(C)c2ccccc2C(=O)N(Cc2cc(C(F)(F)F)cc(C(F)(F)F)c2)[C@H]1c1ccc(CO)cc1 | 0.177 | -0.0656 | -0.0653 | 0.108 | -0.626 | 1.68 | 1.37 | 0.0565 (inactive) | -0.0368 | -0.0645 | 1.43 | 0.0841 (inactive) | -0.25 (inactive) | -0.49 (inactive) | 2.59 | -0.667 (inactive) | -0.119 | -0.675 | -0.131 | -0.137
